Screening results from PubChem BioAssay.
This is a sample that favours compounds with a hit; in the whole collection about 11% have one here.
PNC assembly inh: High Content Assay for Compounds that inhibit the Assembly of the Perinucleolar Compartment. activity change (PNC), negative = inhibition, % at 10 µM. 3.1% of 140,000 active. PC3M PTB-GFP, PNC prevalence imaging, 16 h; active compounds read low;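 active = readout at or below -70, meaning at least 70% loss of cells showing the perinucleolar compartment, a nuclear body marking cancer cells; inconclusive = readout between -30 and a set limit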
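PC3M cells stably expressing PTB-GFP, 750–1000 cells/well, treated 16 h at 37 °C with compound (23 nl of library stock), in duplicate. After paraformaldehyde fixation and Hoechst stain, imaged at 20x; PNC prevalence scored by image analysis.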
HPGD block: qHTS Assay for Inhibitors of HPGD (15-Hydroxyprostaglandin Dehydrogenase); 15-hydroxyprostaglandin dehydrogenase [NAD(+)] (Homo sapiens), P15428; purified HPGD, NADH fluorescence kinetic, PGE2 substrate; Potency, µM, hits mostly inhibitors; 4.3% of 150,000 active
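20 nM HPGD preincubated 15 min at room temperature with compound in 50 mM Tris-HCl pH 8, 0.01% Tween 20. Started with 1 mM NAD+ and 30 uM prostaglandin E2; NADH fluorescence (360/450 nm) read 5 times over 30-s intervals, last minus first.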
ALDH1A1 block: qHTS Assay for Inhibitors of Aldehyde Dehydrogenase 1 (ALDH1A1) | Aldehyde dehydrogenase 1A1 (Homo sapiens), P00352 | Purified ALDH1A1, NADH fluorescence, propionaldehyde substrate | Potency, µM (highest dose often 75.3 µM), usual class: inhibitors | 7.3% of 220,000 active
Target sequence (P00352 whole entry, looked up): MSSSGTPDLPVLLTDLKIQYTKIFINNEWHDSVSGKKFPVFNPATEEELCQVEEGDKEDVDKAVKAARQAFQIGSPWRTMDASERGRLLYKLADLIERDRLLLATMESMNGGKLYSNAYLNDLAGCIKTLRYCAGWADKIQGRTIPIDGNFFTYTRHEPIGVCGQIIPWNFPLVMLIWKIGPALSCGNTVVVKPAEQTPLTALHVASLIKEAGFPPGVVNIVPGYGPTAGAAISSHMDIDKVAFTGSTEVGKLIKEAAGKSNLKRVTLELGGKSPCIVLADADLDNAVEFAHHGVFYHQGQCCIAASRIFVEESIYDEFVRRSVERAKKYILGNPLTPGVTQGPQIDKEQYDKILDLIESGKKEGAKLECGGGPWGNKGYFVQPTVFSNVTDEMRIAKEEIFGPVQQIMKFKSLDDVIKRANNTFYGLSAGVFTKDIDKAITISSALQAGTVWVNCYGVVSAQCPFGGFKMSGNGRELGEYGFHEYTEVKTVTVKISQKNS
Of the large screens only hits and unclear results are named; the others gave an inactive call. Unless noted, calls come from the whole dose curve; as a rule, active = well fitted inhibition curve with a large enough effect (not every such curve was filed as active); inconclusive = small, poorly fitted or top-dose-only effect, or another doubt; inactive = no such curve, though single readings can be large or run the other way.

COC(=O)[C@H](C)NC(=O)C/C=C\[C@@H](C)[C@H]1C=C[C@H](O)[C@@H](CO)O1	none (no result: PNC assembly inh, HPGD block)
CCOC(=O)N1CCN(C(=O)CSCc2ccccc2)CC1	none
O=C(Nc1ccc2c(c1)OCO2)c1cc(-c2cccnc2)nc2ccccc12	ALDH1A1 block 7.9µM (no result: PNC assembly inh, HPGD block)
Cc1ccc(CNCC2CCCO2)o1 (stereo not drawn)	none
COc1ccc(C(=O)N/N=c2\oc3ccccc3cc2C(=O)NCc2ccccc2)cc1	ALDH1A1 block 11µM
O=C(NN=C1CCCC1)c1ccccc1OCCOc1ccccc1	none (no result: PNC assembly inh, HPGD block)
COc1cccc(C(=O)Nn2c(C)nnc2-n2nc(C)cc2C)c1	PNC assembly inh -100
CCOC(=O)C1=C(C)NC(=O)C(C(N)=O)C1c1ccccc1 (stereo not drawn)	none
CC(=O)N1N=C(c2cccs2)CC1c1ccco1 (stereo not drawn)	none (no result: PNC assembly inh, HPGD block)
COc1cc(OC)c(C2CC(=O)N3CN(c4ccc(C)cc4)CSC3=C2C#N)cc1OC (stereo not drawn)	HPGD block 7.08µM, ALDH1A1 block 7.94µM
O=c1ccc2c(OCCCCc3ccccc3)c3ccoc3cc2o1	ALDH1A1 block inconclusive (no result: PNC assembly inh)
Cn1c(C(=O)N2CCCC(C(=O)NCCc3ccccc3)C2)cc2sccc21 (stereo not drawn)	ALDH1A1 block 11.2µM
Cc1ccc(N2CCN(C(=O)c3ccccc3Br)CC2)c(C)c1	HPGD block 25µM, ALDH1A1 block inconclusive
CC(C)(C)C(=O)[C@H](C(c1ccccc1)N1CCOCC1)N1CCOCC1 (stereo partly drawn)	none (no result: PNC assembly inh)
CCOC(=O)CSc1nnc(SCCN2C(=O)c3ccccc3C2=O)s1	ALDH1A1 block 28µM
COC(=O)CN1C(=O)C(O)(CC(=O)c2ccc(Cl)cc2)c2ccccc21 (stereo not drawn)	PNC assembly inh inconclusive, ALDH1A1 block 0.22µM
Cc1sc2nc(C3CC3)nc(SCC(=O)N3CCCc4ccccc43)c2c1C	ALDH1A1 block inconclusive
C#CCOCCOCCOCCNc1nc(N2CCN(C(=O)[C@H](CCC(=O)O)n3cc(C(N)CC(C)C)nn3)CC2)nc(N2CCN(C(=O)[C@H](CCC(=O)O)n3cc(C(N)CC(C)C)nn3)CC2)n1 (stereo partly drawn)	none (no result: PNC assembly inh, HPGD block)
CC(=O)Nc1ccc(S(=O)(=O)NC2(C(F)(F)F)C(=O)Nc3c2c(=O)[nH]c(=O)n3C)cc1 (stereo not drawn)	none
CCOC(=O)Cn1c2[n+](c3ccccc31)CC(O)CS2 (stereo not drawn)	none
CC(CC(=O)O)(CC(=O)O)C(=O)O	none (no result: PNC assembly inh)
COc1ccc(Cc2ccccc2C(=O)O)c2ccccc12	none (no result: PNC assembly inh)
CCn1cnc2cc([N+](=O)[O-])ccc21	none (no result: PNC assembly inh, HPGD block)
CC(C)=CC(=O)Nc1nnc(-c2ccccc2)s1	none
N#Cc1cc(C(=O)c2cc(Br)ccc2O)cn(C2CC2)c1=O	HPGD block 17.8µM, ALDH1A1 block 14.1µM
O=C(Cn1cc(S(=O)(=O)Cc2ccccc2)c2ccccc21)Nc1ccccc1	PNC assembly inh -82, ALDH1A1 block inconclusive
O=C(C1CCN(S(=O)(=O)N2CCCCC2)CC1)N1CCCCC1	HPGD block 20µM, ALDH1A1 block inconclusive
COc1cccc(N(CC(=O)N/N=C(\C)c2cccs2)S(C)(=O)=O)c1	none
N=C(N)SCCc1ccccn1	none (no result: PNC assembly inh)
COc1ccc(N=C2SC(CC(=O)Nc3ccccc3)C(=O)N2CCc2ccccn2)cc1 (stereo not drawn)	none
CCn1nnc(NC(=O)c2ccc(C(C)(C)C)cc2)n1	none
CC(=O)Oc1ccc2c(C)cc(=O)[nH]c2c1	PNC assembly inh -114
CCOC(=O)C1CCCn2c1nc1sc3c(c1c2=O)CCCC3 (stereo not drawn)	ALDH1A1 block inconclusive
N/C(COc1ncn(-c2ccccc2)n1)=N\S(=O)(=O)c1ccc(Cl)cc1Cl	none (no result: PNC assembly inh, HPGD block)
COC(=O)C(CC(C)C)NC(=O)c1ccc([N+](=O)[O-])c(C)c1 (stereo not drawn)	none
C/C(N)=C(/C#N)C(=O)COC(=O)c1cc(-c2ccc(Br)cc2)nc2ccccc12	HPGD block inconclusive
O=C(COC(=O)CNC(=O)c1sc2ccccc2c1Cl)Nc1c(Cl)cc(Cl)cc1Cl	none
Cc1ccc(S(=O)(=O)N(CC(=O)NCc2ccco2)Cc2ccc(F)cc2)cc1	ALDH1A1 block inconclusive (no result: HPGD block)
CC(Oc1ccccc1Cl)C(=O)/C=C/N(C)C (stereo not drawn)	HPGD block 14µM
NC(=O)C1CCN(C(=O)c2ccc(NC3=NC4CS(=O)(=O)CC4S3)cc2)CC1 (stereo not drawn)	none
CSc1ccccc1NC(=O)Cn1c(-c2cscn2)nc2ccccc21	none
O=C1C=CC2=C3c4cc(O)c(O)cc4C[C@@]3(O)COC2=C1	HPGD block 11µM (no result: PNC assembly inh)
Cc1cc(=O)[nH]c(N=N/C(=N/Nc2ccc(O)cc2)c2ccccc2)n1	HPGD block 32µM, ALDH1A1 block 14µM
CCCCC/C=C\C/C=C\C/C=C\CCCCCCC(=O)NC(C)C(=O)O (stereo not drawn)	none (no result: PNC assembly inh)
CCOC(=O)Cc1csc(NC(=S)NC(=O)C(C)(C)C)n1	none
CCC(=O)Nc1nnc(C)s1	PNC assembly inh -106
COc1cccc(-c2cc(=O)c3cc(NC(=O)c4cccnc4)ccc3[nH]2)c1	none (no result: PNC assembly inh)
CCC(=O)N1CCc2cc(S(=O)(=O)CCC(=O)NCc3ccco3)ccc21	none (no result: PNC assembly inh, HPGD block)
CCOC(=O)c1c(-c2ccc(C)cc2)csc1NC(=O)c1ccc(N2C(=O)CCC2=O)cc1	HPGD block inconclusive, ALDH1A1 block inconclusive
COC(=O)Cn1nnc(-c2cccc(OC)c2)n1	none
O=C(NC1CCCC1)c1sc(=S)n2c1[nH]c(=O)c1ccccc12	ALDH1A1 block inconclusive
CC(=O)C1=C(C)N(c2ccccc2)C(=O)C1(NS(=O)(=O)c1ccc(N)cc1)C(F)(F)F (stereo not drawn)	none (no result: PNC assembly inh, HPGD block)
C=CCSc1nnc(CSc2nc3sc4c(c3c(=O)[nH]2)CCCC4)n1-c1ccccc1	ALDH1A1 block inconclusive
COC(=O)[C@@]1(Cc2ccc(OC)cc2)[C@@H]2[C@@H](CC(=O)[C@H]2CC(=O)C(=O)N2CCCC2)CN1C(=O)c1ccccc1	none (no result: PNC assembly inh)
COc1ccc(NS(=O)(=O)c2ccc(N3CCCC3)c(NC(=S)Nc3ccc(SC(F)F)cc3)c2)cc1	HPGD block 3.55µM, ALDH1A1 block 3.55µM
CN(Cc1ccccc1)C(=S)Nc1ccc2nc3n(c(=O)c2c1)CCCCC3	none (no result: PNC assembly inh, HPGD block)
Cn1c(Cn2c(=O)sc3ccccc32)nnc1SCC(=O)N1CCN(c2ccccc2)CC1	none
CN1/C(=C/C=N/NC(=O)c2ccc([N+](=O)[O-])cc2)C(C)(C)c2ccccc21	PNC assembly inh inconclusive
CO[C@H]1COC(=O)[C@@H](Cc2ccccc2)NC(=O)[C@@H](C)COC(=O)C/C=C\[C@@H]1C	none (no result: PNC assembly inh, HPGD block)
COc1cc(/C=C2\SC(=N)N(c3ccc4c(c3)OCO4)C2=O)cc(OC)c1O	HPGD block 4µM
CC(=O)c1c(C)nc(-c2ccc(Cl)cc2)nc1N=CN(C)C	HPGD block inconclusive, ALDH1A1 block inconclusive
CNC(=S)N1CCN(C(c2ccccc2)c2ccccc2)CC1	ALDH1A1 block 2µM (no result: PNC assembly inh, HPGD block)
CN(Cc1cn(-c2ccccc2)nc1-c1ccc(F)cc1)C(=O)CCC(=O)O	none
O=C(CCN1CCC(c2ccccc2)C1)c1cccs1 (stereo not drawn)	ALDH1A1 block 0.13µM
Nc1c(-c2ccccc2)cnc2cc(-c3ccccc3)nn12	none (no result: PNC assembly inh, HPGD block)
